Assay outcomes: PubChem BioAssay, National Center for Advancing Translational Sciences (NCATS)
GCN5L2 inh: blocks human GCN5L2 histone acetyltransferase. GCN5L2 HAT assay, ThioGlo1 CoA-SH fluorescence. Potency, µM (doses to about 58.9 µM), for the others: top-dose activity change, negative = inhibition, hits mostly inhibitors. 390,000 compounds, 0.21% hits
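Titration-based screen in which CoA formation is detected via maleimide probe ThioGlo1 (50uM) turning fluorescent on thiol reaction; substrates H3(1-25) 75uM and acetyl-CoA 70uM, GCN5L2 20nM, 20 min incubation at room temperature.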
DT40 TDP1 no CPT: qHTS for Inhibitors of human tyrosyl-DNA phosphodiesterase 1 (TDP1): qHTS in cells in absence of CPT; DT40 Tdp1-/- hTDP1 cells, no CPT, ATP luminescence, 48 h; Potency, µM (series often up to 46.2 µM), inactives show at the top dose activity change, negative = growth inhibition, most hits filed as inhibitors; 420,000 compounds, 15% hits; AID 686978, 2013; also: nearly all actives have a fitted effect of over 55% in size
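A cellular qHTS used chicken DT40 cells lacking endogenous Tdp1 but carrying stably transfected human TDP1. Compounds were applied without camptothecin, and cell growth kinetics were judged by ATP-dependent luminescence after ≥48 hr.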
PLK1 PBD inh: blocks phosphopeptide binding to human PLK1 polo-box domain; P53350; Plk1 PBD binding of FITC phosphopeptide, fluorescence polarization; Potency, µM, inactives show max response, negative = inhibition, usual class: inhibitors; 360,000 compounds, 2.8% hits; also: series mostly up to about 57 µM; nearly all actives have a fitted effect of over 65% in size
VDR inh: inhibitors of human vitamin D receptor | P11473 | AID 504847 | VDR-SRC2-3 peptide fluorescence polarization, 2 h | Potency, µM, inactives show max response, negative = inhibition, actives largely listed as inhibitors | 400,000 compounds, 0.93% hits
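FP read-out; VDR + SRC2-3 coactivator peptide; 23 nl compound by pintool; 2 h RT incubation; reagents held at 4 deg C, protected from light.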
DT40 TDP1 CPT: DT40-hTDP1 cell growth loss with CPT. chicken DT40 Tdp1-/-;hTDP1 cells + 20 nM CPT, ATP luminescence, 48 h. Potency, µM (doses to about 46.2 µM), for the others: at the highest dose activity change, negative = growth inhibition, most hits filed as inhibitors. 420,000 compounds, 12% hits. AID 686979; also: nearly all actives have a fitted effect of over 55% in size
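Chicken DT40 Tdp1-/- cells stably complemented with human TDP1 were seeded at 400 cells/well in medium containing 20 nM camptothecin, exposed to pin-transferred compounds, and grown at 37 °C for at least 48 hr. Viability was read as ATP luminescence.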
TDP1 inh: inhibitors of human tyrosyl-DNA phosphodiesterase TDP1. Q9NUW8. recombinant TDP1, AlphaScreen DNA substrate cleavage. 350,000 compounds, 0.28% hits. Potency, µM (doses to about 130 µM), for the others: top-dose activity change, negative = inhibition, actives largely listed as inhibitors; also: nearly all actives have a fitted effect of over 40% in size
Target sequence (Q9NUW8 whole entry, looked up): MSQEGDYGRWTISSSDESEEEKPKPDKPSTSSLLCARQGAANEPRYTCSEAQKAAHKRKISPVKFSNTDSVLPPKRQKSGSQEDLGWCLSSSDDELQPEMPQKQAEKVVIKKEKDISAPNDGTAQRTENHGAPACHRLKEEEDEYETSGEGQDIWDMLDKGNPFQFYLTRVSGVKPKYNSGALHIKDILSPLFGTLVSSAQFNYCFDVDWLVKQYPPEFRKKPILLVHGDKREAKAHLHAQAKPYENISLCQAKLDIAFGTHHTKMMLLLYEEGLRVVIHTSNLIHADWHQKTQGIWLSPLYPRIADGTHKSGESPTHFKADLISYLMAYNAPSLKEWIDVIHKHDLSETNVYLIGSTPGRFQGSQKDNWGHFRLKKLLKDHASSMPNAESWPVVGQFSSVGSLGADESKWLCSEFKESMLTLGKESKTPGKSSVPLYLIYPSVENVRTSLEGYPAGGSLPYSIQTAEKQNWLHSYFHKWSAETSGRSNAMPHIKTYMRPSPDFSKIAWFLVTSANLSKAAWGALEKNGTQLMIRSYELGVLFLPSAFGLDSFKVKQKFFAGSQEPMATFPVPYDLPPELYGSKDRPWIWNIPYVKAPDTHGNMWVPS
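Recombinant E. coli-expressed Tdp1 (1 nM) preincubated with compound 15 min at RT, then 5'-biotin/3'-phosphotyrosine-FITC DNA substrate (15 nM) added for 5 min. AlphaScreen beads (10 ug/ml) added, 10 min RT; tyrosine-FITC cleavage read as signal loss.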
Numbers without * were called inactive; ? = inconclusive; . = not tested or not shown; [ ] = another dose, or the depositor's remark. In the library only some 18% were active in any assay of this set; here they are far more common. Calls follow the shape of the dose curve; as a rule, active = well fitted curve in the direction sought with a large enough effect; inconclusive = small, poorly fitted or top-dose-only effect, or another doubt; inactive = no such curve, though single readings can be large; an effect the other way counts as inactive or inconclusive. % is scaled to controls: 0 for no effect and ±100 for the full control effect; potency is read from the fitted curve at half-maximal effect.

SMILES	GCN5L2 inh	DT40 TDP1 no CPT	PLK1 PBD inh	VDR inh	DT40 TDP1 CPT	TDP1 inh
O=c1[nH]c(COc2ccc(Br)cc2Cl)nc2ccccc12	-3.4%	?	-5.1%	-3.1%	20.6µM*	5.5%
CCOC(=O)c1sc(NC(=O)Cn2nnc3sc4c(c3c2=O)CCC(C(C)(C)C)C4)nc1C (centres undefined)	-19.1%	-19.0%	-5.3%	-9.9%	21.9%	5.3%
O=C1CCCN1c1ccc(S(=O)(=O)Nc2ccc3c(c2)OCCO3)cc1	-8.8%	2.91µM*	-1.2%	-4.8%	3.26µM*	2.2%
Fc1ccc(-c2nc3n(c2-c2ccncc2)CCS3)cc1	.	.	.	.	.	17.7%
CC(=O)Nc1ccc(Nc2ncnc3c2cnn3-c2ccccc2)cc1	5.5%	?	0.6%	17.8%	?	3.1%
C(=C\c1ccco1)/c1nc2ccccc2[nH]1	-23.0%	23.1µM*	-8.2%	-12.2%	?	2.4%
Cn1cc(S(=O)(=O)N2CCCC2)cc1C(=O)N1CCN(c2cccc(Cl)c2)CC1	-12.7%	?	2.3%	-20.6%	?	-3.9%
Cc1ccc(CNCCC2=CCCCC2)cc1	-21.0%	23.1µM*	-0.2%	9.1%	?	-6.8%
COc1ccccc1-c1cc(C(F)(F)F)nc(S(=O)(=O)CCCC(=O)Nc2cc(Br)ccc2O)n1	-7.8%	-18.7%	.	?	-16.1%	8.8%
CCNc1ncc2ncc(=O)n(C[C@H]3CCCO3)c2n1	?	20.6µM*	.	3.1%	11.6µM*	.
COCCN1C(=O)CCC1(C)C(=O)NC1CCCC1 (centres undefined)	.	5.0%	-0.9%	.	-5.8%	.
COc1ccc(Nc2nc(NC(C)(C)C)nc(N3CCCC3)n2)c(OC)c1	-6.4%	16.4µM*	-7.2%	6.9%	23.1µM*	11.1%
Oc1ccc(N2CCN(c3ccnc4cc(Cl)ccc34)CC2)cc1	-3.7%	23.1µM*	-9.4%	-9.2%	?	12.6%
CCc1nn(CC(=O)NC(C)CCc2ccccc2)c(=O)c2cc3occc3n12 (centres undefined)	1.7%	?	23.8µM*	?	?	3.7%
Cc1ccc(NC(=O)C2CCN(c3ncnc4c3nc3n4CCCCC3)CC2)cc1Cl	-2.0%	?	-10.2%	11.5%	?	0.4%
COc1cc(C(=O)N/C(=C\c2cn(C)c3ccccc23)C(=O)NCCCN2CCOCC2)cc(OC)c1OC	-12.5%	?	16.8µM*	?	?	6.2%
COC(=O)c1c(-c2ccccc2)oc2c1C(OCCO)CCC2 (centres undefined)	.	?	-1.6%	.	-21.7%	.
CCOC(=O)C1=CNS(=O)(=O)NC1CCc1ccccc1 (centres undefined)	-10.9%	23.1µM*	-10.9%	-24.8%	?	0.7%[56.1 µM]
Cc1ccc(C2c3c(-c4ccccc4O)n[nH]c3C(=O)N2CCc2ccccc2)cc1 (centres undefined)	-1.8%	-105.7%	.	10.0%	?	6.1%
COc1ccc(C(=O)N/N=C/c2cccc3cccnc23)cc1	-3.6%	4.61µM*	-2.4%	10.2%	4.11µM*	10.3%
C=CCNc1cc(=O)n(Cc2ccccc2)c(=O)[nH]1	.	18.4µM*	-6.8%	-10.4%	?	.
CC(C)Cn1c(N2CCN(CC(=O)Nc3ccc(Cl)cc3)CC2)nc2ccccc21	4.9%	20.6µM*	0.7%	-7.0%	?	2.8%
COc1cc(Cl)ccc1OCc1cc(C(=O)N2CCCC(OC)C2)no1 (centres undefined)	-3.2%	?	4.1%	-12.4%	-3.3%	4.9%
COc1ccccc1-c1cc2nc(C)c(CCC(=O)Nc3cc(C)ccc3C)c(C)n2n1	-1.7%	?	.	-3.8%	?	-1.2%
CCN(CC)C(=O)C1=CC(c2ccc3c(c2)OCO3)=NS(=O)(=O)N1C	-7.0%	-1.4%	.	8.0%	16.5%	2.9%
SMILES	GCN5L2 inh	DT40 TDP1 no CPT	PLK1 PBD inh	VDR inh	DT40 TDP1 CPT	TDP1 inh
COc1ccc(-c2nnc(NC(=O)c3ccc(S(=O)(=O)N4CCCc5ccccc54)cc3)o2)cc1	-12.4%	5.62µM*	31.6µM*	-8.0%	3.16µM*	12.8%
CN1CCC(C(=O)N2CCCC(C(=O)c3ccc4c5c(cccc35)CC4)C2)CC1 (centres undefined)	-1.8%	18.4µM*	-7.0%	28.7%	?	.
c1cnc2[nH]ccc2c1	.	-3.9%	.	.	-1.3%	.
O=S1(=O)CCOC[C@H](c2ccccc2)N1Cc1ccc(F)cc1	.	11.2µM*	.	.	?	.
CC(=O)c1cccc(NC(=O)N2CCC(CN3CCCCC3)CC2)c1	-0.9%	2.6%	.	5.9%	19.9%	3.7%
CC(C)c1ccc(NC(=O)c2cc3c(=O)n(C)c4ccccc4c3n2C)cc1	-17.0%	?	-3.9%	8.7%	?	.
COc1ccc(NS(=O)(=O)c2ccc3[nH]c4c(c3c2)CCCC4)cc1Cl	-9.0%	?	.	18.0%	?	12.4%
Cn1c(C(=O)N2CCN(Cc3ccccc3)CC2)cc2c(=O)n(C)c3ccccc3c21	-6.4%	?	-11.8%	-7.4%	18.4µM*	2.0%
O=C(CSc1nccc(=O)[nH]1)NCc1ccco1	-8.5%	-10.7%	?	-18.1%	14.2%	14.1µM*
Cc1c(N=C2SCC(=O)N2/N=C/c2ccccc2)c(=O)n(-c2ccccc2)n1C	-5.1%	2.0%	2.4%	-10.4%	-5.1%	0.0%
C[C@H](NCc1ccccc1)c1ccccc1	9.0%	.	.	1.5%	.	6.2%
CCN(CC)S(=O)(=O)c1cccc(NC(=O)COc2ncnc3sccc23)c1	-9.5%	16.4µM*	1.7%	1.8%	?	-1.2%
Cc1ccc(NS(=O)(=O)c2cc3c(cc2-c2ccsc2)NC(=O)CO3)cc1C	.	.	.	.	.	0.2%
Cc1ccc(Cn2c(CNS(=O)(=O)c3ccc(Cl)s3)nc3cccnc32)cc1	1.8%	?	.	8.4%	?	2.2%
COc1ccc(OCC(=O)Nc2c3c(nn2C(C)(C)C)CSC3)cc1	-16.2%	?	3.8%	1.7%	-27.3%	4.6%
O=C(NN1CCOCC1)c1ccccc1	-0.5%	11.9%	-8.6%	-0.2%	5.1%	7.1%
CN(C)C(=O)c1cccc(COc2ccc(N3C(N)=NC(N)=NC3(C)C)cc2Cl)c1	.	0.164µM*	-10.2%	.	0.0184µM*	.
Clc1ccc(-n2cc(-c3ccc(Br)cc3)[n+]3c2CCCCC3)cc1	0.3%	6.51µM*	0.9%	1.4%	5.8µM*	2.8%
